Experimental data published in article PMC7862700, “An all-to-all approach to the identification of sequence-specific readers for epigenetic DNA modifications on cytosine”.

Experiments:
Assay in all cases: DAPPL (digital affinity profiling via proximity ligation, sequencing); 10 mM Tris-HCl pH 7.5, 50 mM NaCl, 1 mM DTT, 4% glycerol, room temperature, 30 min; GST-TFs on glutathione beads, 16-mer random dsDNA library, 0.1% formaldehyde crosslink after washing; high values mean tight binding
FEV = target: T1, FEV (Homo sapiens, UniProt Q99581 1-238); settings: protein: recombinant; tags: N-terminal GST; dsDNA, one strand shown
T1 sequence: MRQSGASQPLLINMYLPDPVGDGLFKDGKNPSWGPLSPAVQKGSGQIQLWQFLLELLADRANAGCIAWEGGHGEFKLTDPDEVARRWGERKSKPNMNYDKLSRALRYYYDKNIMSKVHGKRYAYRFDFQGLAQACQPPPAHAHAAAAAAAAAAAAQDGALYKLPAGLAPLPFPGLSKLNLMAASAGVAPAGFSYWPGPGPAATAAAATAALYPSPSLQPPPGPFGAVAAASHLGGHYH
Procedure, shortened: (§1)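 Yeast served to express human transcription factors as GST fusions, which were then captured on glutathione beads and labelled with DNA barcodes. Pooled with a tag-only sample, they were incubated with 200 nmole of a 16-mer random double-stranded DNA library for 30 min at room temperature in Tris/NaCl/DTT/glycerol buffer, washed, crosslinked with 0.1% formaldehyde, ligated by proximity, amplified by PCR and sequenced. Dividing each hexamer's read frequency for a factor by its frequency for the tag-only sample gives the binding signal.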

ETV5 = ETV5 (Homo sapiens, UniProt P41161 1-510); settings: protein: recombinant; tags: N-terminal GST; dsDNA, one strand shown
Sequence of ETV5 (P41161 whole entry): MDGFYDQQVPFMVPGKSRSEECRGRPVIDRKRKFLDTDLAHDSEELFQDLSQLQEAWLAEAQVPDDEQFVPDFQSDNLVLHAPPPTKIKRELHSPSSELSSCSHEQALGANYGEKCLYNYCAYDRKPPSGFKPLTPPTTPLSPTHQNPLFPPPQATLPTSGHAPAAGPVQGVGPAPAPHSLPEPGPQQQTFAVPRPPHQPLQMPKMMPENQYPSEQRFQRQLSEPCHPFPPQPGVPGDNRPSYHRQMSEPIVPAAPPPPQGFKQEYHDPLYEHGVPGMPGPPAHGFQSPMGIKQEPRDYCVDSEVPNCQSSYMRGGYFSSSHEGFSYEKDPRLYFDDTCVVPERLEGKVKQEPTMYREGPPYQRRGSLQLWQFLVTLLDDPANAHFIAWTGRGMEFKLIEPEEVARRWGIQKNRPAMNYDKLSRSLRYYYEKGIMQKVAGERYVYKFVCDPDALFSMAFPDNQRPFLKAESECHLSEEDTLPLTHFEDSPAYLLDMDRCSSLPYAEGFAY
Procedure, shortened: as §1

HSF1 = HSF1 (Homo sapiens, UniProt Q00613 1-529); settings: protein: recombinant; tags: N-terminal GST; chain copies: 3; dsDNA, one strand shown
Sequence of HSF1 (Q00613 whole entry): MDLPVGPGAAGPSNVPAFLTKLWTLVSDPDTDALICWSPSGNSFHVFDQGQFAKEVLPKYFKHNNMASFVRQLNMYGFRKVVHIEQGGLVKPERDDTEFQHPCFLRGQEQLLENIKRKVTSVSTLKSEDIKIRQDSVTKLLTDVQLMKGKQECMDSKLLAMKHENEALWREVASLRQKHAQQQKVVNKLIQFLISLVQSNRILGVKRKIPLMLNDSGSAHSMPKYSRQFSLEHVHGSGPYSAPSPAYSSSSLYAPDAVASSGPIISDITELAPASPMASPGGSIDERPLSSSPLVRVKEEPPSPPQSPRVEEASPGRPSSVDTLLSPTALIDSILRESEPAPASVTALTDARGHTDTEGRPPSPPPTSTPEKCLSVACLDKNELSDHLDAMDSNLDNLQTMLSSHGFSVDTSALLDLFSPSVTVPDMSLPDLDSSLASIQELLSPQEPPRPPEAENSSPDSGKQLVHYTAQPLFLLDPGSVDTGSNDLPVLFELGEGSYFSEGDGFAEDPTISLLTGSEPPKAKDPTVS
Procedure, shortened: as §1

SPIC = target: T2, SPIC (Homo sapiens, UniProt Q8N5J4 1-248); settings: protein: recombinant; tags: N-terminal GST; dsDNA, one strand shown
T2 sequence: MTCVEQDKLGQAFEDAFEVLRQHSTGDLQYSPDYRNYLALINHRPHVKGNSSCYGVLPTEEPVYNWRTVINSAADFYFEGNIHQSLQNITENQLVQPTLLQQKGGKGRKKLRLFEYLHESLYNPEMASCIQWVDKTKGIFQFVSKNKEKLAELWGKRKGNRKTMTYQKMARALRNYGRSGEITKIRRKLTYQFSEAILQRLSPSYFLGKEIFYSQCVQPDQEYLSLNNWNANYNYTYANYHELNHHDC
Procedure, shortened: as §1

ELF4 = ELF4 (Homo sapiens, UniProt Q99607 1-663); settings: protein: recombinant; tags: N-terminal GST; dsDNA, one strand shown
Sequence of ELF4 (Q99607 whole entry): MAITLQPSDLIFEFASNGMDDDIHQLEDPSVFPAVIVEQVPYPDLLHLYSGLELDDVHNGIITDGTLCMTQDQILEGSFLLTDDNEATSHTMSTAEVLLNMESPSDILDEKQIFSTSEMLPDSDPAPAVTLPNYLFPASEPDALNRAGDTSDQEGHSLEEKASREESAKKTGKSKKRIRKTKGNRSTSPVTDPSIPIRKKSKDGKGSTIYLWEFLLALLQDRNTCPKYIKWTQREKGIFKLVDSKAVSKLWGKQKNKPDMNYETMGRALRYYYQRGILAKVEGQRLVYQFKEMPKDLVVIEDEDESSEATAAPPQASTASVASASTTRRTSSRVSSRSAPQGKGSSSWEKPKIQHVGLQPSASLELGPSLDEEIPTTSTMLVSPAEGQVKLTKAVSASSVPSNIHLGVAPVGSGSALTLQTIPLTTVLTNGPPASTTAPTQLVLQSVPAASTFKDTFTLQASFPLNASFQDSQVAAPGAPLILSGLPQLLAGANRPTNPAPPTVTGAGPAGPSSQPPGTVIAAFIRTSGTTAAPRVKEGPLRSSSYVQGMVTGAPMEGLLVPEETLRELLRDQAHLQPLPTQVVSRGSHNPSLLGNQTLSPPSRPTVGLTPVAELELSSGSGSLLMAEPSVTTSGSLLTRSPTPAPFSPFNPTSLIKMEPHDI
Procedure, shortened: as §1

ELK4 = target: T3, ELK4 (Homo sapiens, UniProt P28324-2 1-405); settings: protein: recombinant; tags: N-terminal GST; dsDNA, one strand shown
T3 sequence: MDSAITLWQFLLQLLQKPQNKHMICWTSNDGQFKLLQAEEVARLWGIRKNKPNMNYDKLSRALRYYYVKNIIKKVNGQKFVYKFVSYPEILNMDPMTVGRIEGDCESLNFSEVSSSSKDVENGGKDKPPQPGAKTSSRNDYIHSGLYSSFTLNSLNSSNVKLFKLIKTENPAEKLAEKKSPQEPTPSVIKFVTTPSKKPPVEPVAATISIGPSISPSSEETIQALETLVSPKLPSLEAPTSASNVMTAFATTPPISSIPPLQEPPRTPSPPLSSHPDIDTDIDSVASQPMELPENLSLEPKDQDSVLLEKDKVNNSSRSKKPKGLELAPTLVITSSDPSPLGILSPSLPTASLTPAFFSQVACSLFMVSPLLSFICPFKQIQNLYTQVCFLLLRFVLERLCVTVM
Procedure, shortened: as §1

ETV2 = target: T4, ETV2 (Homo sapiens, UniProt O00321 1-342); settings: protein: recombinant; tags: N-terminal GST; dsDNA, one strand shown
T4 sequence: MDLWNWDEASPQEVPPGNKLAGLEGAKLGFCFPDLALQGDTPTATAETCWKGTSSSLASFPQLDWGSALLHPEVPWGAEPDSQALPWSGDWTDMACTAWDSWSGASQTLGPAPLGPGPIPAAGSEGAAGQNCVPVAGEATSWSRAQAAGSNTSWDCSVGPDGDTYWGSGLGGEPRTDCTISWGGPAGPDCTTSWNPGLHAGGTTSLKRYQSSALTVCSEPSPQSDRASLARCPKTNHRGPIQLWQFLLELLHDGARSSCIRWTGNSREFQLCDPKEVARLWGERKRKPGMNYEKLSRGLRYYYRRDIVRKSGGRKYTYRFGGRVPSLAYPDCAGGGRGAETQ
Procedure, shortened: as §1

ELF3 = target: T5, ELF3 (Homo sapiens, UniProt P78545 1-371); settings: protein: recombinant; tags: N-terminal GST; dsDNA, one strand shown
T5 sequence: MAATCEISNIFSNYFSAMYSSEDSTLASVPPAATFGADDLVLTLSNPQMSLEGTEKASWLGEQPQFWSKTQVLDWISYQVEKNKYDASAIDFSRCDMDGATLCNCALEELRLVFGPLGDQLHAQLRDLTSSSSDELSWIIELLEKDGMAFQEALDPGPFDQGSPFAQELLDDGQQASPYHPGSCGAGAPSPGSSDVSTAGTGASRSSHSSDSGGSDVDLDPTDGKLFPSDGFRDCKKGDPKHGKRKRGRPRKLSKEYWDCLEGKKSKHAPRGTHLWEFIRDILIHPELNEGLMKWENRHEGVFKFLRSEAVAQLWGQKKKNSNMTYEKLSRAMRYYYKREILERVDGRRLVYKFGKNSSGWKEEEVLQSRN
Procedure, shortened: as §1

CRX = CRX (Homo sapiens, UniProt O43186 1-299); settings: protein: recombinant; tags: N-terminal GST; dsDNA, one strand shown
Sequence of CRX (O43186 whole entry): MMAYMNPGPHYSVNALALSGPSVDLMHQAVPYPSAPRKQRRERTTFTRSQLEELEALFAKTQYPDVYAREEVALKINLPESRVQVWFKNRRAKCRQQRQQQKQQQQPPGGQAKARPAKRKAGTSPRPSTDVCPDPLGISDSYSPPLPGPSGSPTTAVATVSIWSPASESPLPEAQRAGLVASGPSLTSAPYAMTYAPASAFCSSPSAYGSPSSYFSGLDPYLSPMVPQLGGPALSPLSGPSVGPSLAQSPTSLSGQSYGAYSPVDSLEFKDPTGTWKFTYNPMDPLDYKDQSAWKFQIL
Procedure, shortened: as §1

ETV1 = ETV1 (Homo sapiens, UniProt P50549 1-477); settings: protein: recombinant; tags: N-terminal GST; dsDNA, one strand shown
Sequence of ETV1 (P50549 whole entry): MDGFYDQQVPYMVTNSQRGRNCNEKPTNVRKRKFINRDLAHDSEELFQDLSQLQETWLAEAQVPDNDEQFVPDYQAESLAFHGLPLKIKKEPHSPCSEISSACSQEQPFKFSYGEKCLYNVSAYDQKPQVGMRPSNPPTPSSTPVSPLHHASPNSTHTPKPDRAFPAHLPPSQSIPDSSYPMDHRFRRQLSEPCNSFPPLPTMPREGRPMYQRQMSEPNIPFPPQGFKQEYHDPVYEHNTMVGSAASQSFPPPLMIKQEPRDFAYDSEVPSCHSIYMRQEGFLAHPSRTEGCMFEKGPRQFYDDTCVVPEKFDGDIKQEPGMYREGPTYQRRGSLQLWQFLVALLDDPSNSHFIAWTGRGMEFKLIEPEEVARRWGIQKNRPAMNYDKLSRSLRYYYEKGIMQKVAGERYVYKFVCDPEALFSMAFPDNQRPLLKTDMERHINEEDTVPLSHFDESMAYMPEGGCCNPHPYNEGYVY
Procedure, shortened: as §1

ERF = target: T6, ERF (Homo sapiens, UniProt P50548 1-548); settings: protein: recombinant; tags: N-terminal GST; dsDNA, one strand shown
T6 sequence: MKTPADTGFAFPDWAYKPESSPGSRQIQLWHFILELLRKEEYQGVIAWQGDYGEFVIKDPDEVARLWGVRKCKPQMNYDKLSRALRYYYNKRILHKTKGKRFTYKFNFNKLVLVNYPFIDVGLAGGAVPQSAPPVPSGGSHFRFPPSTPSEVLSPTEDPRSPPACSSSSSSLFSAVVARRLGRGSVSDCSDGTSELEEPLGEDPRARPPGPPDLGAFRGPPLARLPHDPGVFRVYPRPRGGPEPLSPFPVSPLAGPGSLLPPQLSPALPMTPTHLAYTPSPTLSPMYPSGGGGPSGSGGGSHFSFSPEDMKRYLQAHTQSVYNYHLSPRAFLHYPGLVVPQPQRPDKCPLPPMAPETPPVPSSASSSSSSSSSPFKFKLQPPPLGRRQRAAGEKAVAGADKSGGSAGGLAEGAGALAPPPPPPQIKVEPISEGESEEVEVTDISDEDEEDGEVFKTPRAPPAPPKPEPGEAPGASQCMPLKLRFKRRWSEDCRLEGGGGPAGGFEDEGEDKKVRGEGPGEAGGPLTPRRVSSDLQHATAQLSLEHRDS
Procedure, shortened: as §1

ETV3L = target: T7, ETV3L (Homo sapiens, UniProt Q6ZN32 1-361); settings: protein: recombinant; tags: N-terminal GST; dsDNA, one strand shown
T7 sequence: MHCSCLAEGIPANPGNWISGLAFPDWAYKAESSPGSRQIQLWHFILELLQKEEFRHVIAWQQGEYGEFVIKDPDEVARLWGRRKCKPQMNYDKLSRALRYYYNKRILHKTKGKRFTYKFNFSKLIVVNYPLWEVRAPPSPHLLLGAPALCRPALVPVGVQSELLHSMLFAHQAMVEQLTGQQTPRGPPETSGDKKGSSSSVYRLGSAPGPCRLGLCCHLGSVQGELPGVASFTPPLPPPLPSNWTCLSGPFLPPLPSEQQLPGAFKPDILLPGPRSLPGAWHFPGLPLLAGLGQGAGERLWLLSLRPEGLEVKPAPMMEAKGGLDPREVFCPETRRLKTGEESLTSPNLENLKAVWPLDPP
Procedure, shortened: as §1

ETS2 = target: T8, ETS2 (Homo sapiens, UniProt P15036 1-469); settings: protein: recombinant; tags: N-terminal GST; dsDNA, one strand shown
T8 sequence: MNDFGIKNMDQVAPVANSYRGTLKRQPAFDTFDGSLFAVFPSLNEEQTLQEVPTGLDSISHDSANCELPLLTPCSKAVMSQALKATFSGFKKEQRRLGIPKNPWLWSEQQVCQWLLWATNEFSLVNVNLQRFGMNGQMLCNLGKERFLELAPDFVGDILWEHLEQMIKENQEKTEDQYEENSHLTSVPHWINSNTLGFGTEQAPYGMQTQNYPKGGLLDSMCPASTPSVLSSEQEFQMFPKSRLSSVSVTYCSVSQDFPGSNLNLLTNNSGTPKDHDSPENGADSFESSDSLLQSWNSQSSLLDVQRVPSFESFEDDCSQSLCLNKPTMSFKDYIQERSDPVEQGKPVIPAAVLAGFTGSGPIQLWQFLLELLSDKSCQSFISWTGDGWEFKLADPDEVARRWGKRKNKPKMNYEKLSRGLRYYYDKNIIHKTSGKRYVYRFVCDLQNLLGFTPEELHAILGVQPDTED
Procedure, shortened: as §1

SPDEF = target: T9, SPDEF (Homo sapiens, UniProt O95238 1-335); settings: protein: recombinant; tags: N-terminal GST; dsDNA, one strand shown
T9 sequence: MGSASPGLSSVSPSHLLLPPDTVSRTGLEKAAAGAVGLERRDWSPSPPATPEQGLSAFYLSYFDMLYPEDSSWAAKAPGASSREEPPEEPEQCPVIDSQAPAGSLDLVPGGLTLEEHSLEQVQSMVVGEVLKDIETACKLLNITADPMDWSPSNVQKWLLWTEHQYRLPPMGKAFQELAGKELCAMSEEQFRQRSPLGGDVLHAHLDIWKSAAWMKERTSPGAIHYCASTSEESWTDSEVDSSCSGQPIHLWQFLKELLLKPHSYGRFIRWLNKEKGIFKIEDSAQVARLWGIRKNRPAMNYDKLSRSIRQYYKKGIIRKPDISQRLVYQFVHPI
Procedure, shortened: as §1

ETV7 = target: T10, ETV7 (Homo sapiens, UniProt Q9Y603 1-341); settings: protein: recombinant; tags: N-terminal GST; dsDNA, one strand shown
T10 sequence: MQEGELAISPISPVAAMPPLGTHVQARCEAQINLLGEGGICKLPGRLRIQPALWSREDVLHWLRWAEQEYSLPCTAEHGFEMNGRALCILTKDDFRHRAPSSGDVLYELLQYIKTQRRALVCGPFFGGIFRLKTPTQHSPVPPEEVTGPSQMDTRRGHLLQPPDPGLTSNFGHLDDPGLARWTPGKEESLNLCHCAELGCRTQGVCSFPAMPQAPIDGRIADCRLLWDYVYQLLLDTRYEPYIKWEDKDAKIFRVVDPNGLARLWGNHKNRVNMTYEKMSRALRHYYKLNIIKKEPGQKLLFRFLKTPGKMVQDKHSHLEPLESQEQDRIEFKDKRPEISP
Procedure, shortened: as §1

ELF5 = target: T11, ELF5 (Homo sapiens, UniProt Q9UKW6-2 1-255); settings: protein: recombinant; tags: N-terminal GST; dsDNA, one strand shown
T11 sequence: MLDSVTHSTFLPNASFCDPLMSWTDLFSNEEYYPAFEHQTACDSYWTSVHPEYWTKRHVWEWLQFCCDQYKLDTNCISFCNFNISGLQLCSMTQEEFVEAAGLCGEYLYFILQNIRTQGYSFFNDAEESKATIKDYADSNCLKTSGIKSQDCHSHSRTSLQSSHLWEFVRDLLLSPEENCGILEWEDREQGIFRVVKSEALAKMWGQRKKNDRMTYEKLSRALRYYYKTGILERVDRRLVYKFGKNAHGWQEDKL
Procedure, shortened: as §1

ETV3 = target: T12, ETV3 (Homo sapiens, UniProt P41162-2 1-143); settings: protein: recombinant; tags: N-terminal GST; dsDNA, one strand shown
T12 sequence: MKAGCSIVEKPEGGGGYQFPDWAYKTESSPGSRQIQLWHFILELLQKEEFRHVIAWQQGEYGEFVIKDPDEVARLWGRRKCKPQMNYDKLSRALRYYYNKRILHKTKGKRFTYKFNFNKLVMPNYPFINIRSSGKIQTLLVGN
Procedure, shortened: as §1

ETV6 = ETV6 (Homo sapiens, UniProt P41212 1-452); settings: protein: recombinant; tags: N-terminal GST; dsDNA, one strand shown
Sequence of ETV6 (P41212 whole entry): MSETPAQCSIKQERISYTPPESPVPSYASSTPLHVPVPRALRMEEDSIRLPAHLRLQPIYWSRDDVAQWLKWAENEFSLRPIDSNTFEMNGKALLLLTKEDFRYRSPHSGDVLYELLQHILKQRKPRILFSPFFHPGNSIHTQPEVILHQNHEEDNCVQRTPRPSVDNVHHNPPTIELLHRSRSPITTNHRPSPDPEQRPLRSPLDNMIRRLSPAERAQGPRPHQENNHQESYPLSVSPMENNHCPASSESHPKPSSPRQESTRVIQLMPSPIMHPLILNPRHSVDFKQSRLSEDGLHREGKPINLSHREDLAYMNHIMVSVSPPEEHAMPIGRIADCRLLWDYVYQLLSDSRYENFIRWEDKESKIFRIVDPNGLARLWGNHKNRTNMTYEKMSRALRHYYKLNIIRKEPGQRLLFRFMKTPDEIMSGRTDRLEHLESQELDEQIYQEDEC
Procedure, shortened: as §1

Question: How did the binding signal (FEV) turn out when TAATAT was run?
Answer: 1.25 fold enrichment (6-mer frequency, TF over GST control)

Question: What about the binding signal (ETV5) of the same sequence?
Answer: 1.26 fold enrichment (6-mer frequency, TF over GST control)

Question: And the binding signal (HSF1)?
Answer: 1.58 fold enrichment (6-mer frequency, TF over GST control)

Question: And the binding signal (SPIC)?
Answer: 1.16 fold enrichment (6-mer frequency, TF over GST control)

Question: And the binding signal (ELF4)?
Answer: 1.28 fold enrichment (6-mer frequency, TF over GST control)

Question: And the binding signal (ELK4)?
Answer: 1.37 fold enrichment (6-mer frequency, TF over GST control)

Question: What about the binding signal (ETV2) of the same sequence?
Answer: 1.31 fold enrichment (6-mer frequency, TF over GST control)

Question: What about the binding signal (ELF3) of the same sequence?
Answer: 1.25 fold enrichment (6-mer frequency, TF over GST control)

Question: What about the binding signal (CRX) of the same sequence?
Answer: 2.01 fold enrichment (6-mer frequency, TF over GST control)

Question: What about the binding signal (ETV1) of the same sequence?
Answer: 1.27 fold enrichment (6-mer frequency, TF over GST control)

Question: What about the binding signal (ERF) of the same sequence?
Answer: 1.35 fold enrichment (6-mer frequency, TF over GST control)

Question: What about the binding signal (ETV3L) of the same sequence?
Answer: 1.34 fold enrichment (6-mer frequency, TF over GST control)

Question: What about the binding signal (ETS2) of the same sequence?
Answer: 1.24 fold enrichment (6-mer frequency, TF over GST control)

Question: What about the binding signal (SPDEF) of the same sequence?
Answer: 1.23 fold enrichment (6-mer frequency, TF over GST control)

Question: And the binding signal (ETV7)?
Answer: 1.35 fold enrichment (6-mer frequency, TF over GST control)

Question: And the binding signal (ELF5)?
Answer: 1.22 fold enrichment (6-mer frequency, TF over GST control)

Question: What about the binding signal (ETV3) of the same sequence?
Answer: 1.23 fold enrichment (6-mer frequency, TF over GST control)

Question: What about the binding signal (ETV6) of the same sequence?
Answer: 1.23 fold enrichment (6-mer frequency, TF over GST control)
